Assay results reported in the supplement of paper PMC10849652.
Targets with a hit are over-represented here; the source holds about 7,900 in all. About 0.6% of all pairs of compound and target were hits.

Key:
Test in all cases: log2 fold change, soluble protein after heating vs DMSO (PISA); higher = thermal stabilisation; K562 cells, 10 uM, 30 min; active = over 0.2 and 3.5 SD of the protein, either way, in both replicates (recomputed)
[1] = compound: NC(=O)Nc1cc(-c2cccc(F)c2)sc1C(=O)N[C@H]1CCCNC1
Summary of the method: (§1)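 K562 cells (2×10^6 cells/mL) were treated with 10 μM compound for 30 min, and aliquots were heated for 3 min over 48°C-58°C. Pooled aliquots were extracted in PBS with 0.5% NP-40 at 4°C, and the supernatant after 21,000xg for 90 min was measured by TMTpro 16plex LC-MS/MS with channel sums equalised. Reported thermal stability, relative to control samples and from duplicates, is a log2 fold change.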

[2] = compound: NC(=O)c1cnc(N[C@@H]2CCCC[C@@H]2N)nc1Nc1cccc(-n2nccn2)c1
Summary of the method: as §1

[3] = compound: NC1(c2ccc(-c3nc4ccn5c(=O)[nH]nc5c4cc3-c3ccccc3)cc2)CCC1
Summary of the method: as §1

[4] = compound: NCC(=O)Nc1ccc(-n2nc(C(F)(F)F)cc2-c2ccc3c(ccc4ccccc43)c2)cc1
Summary of the method: as §1

entinostat = compound: Nc1ccccc1NC(=O)c1ccc(CNC(=O)OCc2cccnc2)cc1 [entinostat]
Summary of the method: as §1

vorinostat = compound: O=C(CCCCCCC(=O)Nc1ccccc1)NO [vorinostat]
Summary of the method: as §1

citarinostat = compound: O=C(CCCCCCNC(=O)c1cnc(N(c2ccccc2)c2ccccc2Cl)nc1)NO [citarinostat]
Summary of the method: as §1

silmitasertib = compound: O=C(O)c1ccc2c(c1)nc(Nc1cccc(Cl)c1)c1ccncc12 [silmitasertib]
Summary of the method: as §1

[5] = compound: O=C1NC(=O)C(c2cnc3ccccn23)=C1c1cn2c3c(cc(F)cc13)CN(C(=O)N1CCCCC1)CC2
Summary of the method: as §1

[6] = compound: c1cc(OCCN2CCCCC2)cc(-c2n[nH]c3ccc(-c4nnc[nH]4)cc23)c1
Summary of the method: as §1

entospletinib = compound: c1cn2cc(-c3ccc4cn[nH]c4c3)nc(Nc3ccc(N4CCOCC4)cc3)c2n1 [entospletinib]
Summary of the method: as §1

Measured: log2 fold change

POLR3K (UniProt Q9Y2Y1)
Chain of UniProt Q9Y2Y1 (Q9Y2Y1 whole entry, looked up): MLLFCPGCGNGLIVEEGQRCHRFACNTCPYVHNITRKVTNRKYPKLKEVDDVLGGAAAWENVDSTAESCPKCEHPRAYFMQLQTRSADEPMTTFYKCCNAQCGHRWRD
inactive: [1] 0.045 | [2] 0.007 | [3] 0.057 | [4] 0.057 | entinostat 0.009 | vorinostat -0.003 | citarinostat -0.025 | silmitasertib 0.013 | [5] -0.028 | [6] 0.025 | entospletinib 0.113

PTP4A2 (UniProt Q12974)
Chain of UniProt Q12974 (Q12974 whole entry, looked up): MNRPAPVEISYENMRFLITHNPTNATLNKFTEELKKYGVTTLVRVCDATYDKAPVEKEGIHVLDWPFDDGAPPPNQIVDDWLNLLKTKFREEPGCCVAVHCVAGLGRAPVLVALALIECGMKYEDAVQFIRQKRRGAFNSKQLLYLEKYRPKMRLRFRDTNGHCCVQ
inactive: [1] -0.161 | [2] -0.286 | [3] 0.079 | [4] -0.023 | entinostat 0.011 | citarinostat 0.016 | silmitasertib 0.052 | [5] -0.168 | [6] -0.045 | entospletinib -0.019

PML (UniProt P29590)
inactive: [1] 0.021 | [2] -0.027 | [3] -0.029 | [4] 0.015 | entinostat -0.002 | vorinostat -0.059 | citarinostat 0.019 | silmitasertib 0.088 | [5] 0.002 | [6] -0.042 | entospletinib 0.073

PRKD2 isoform 3 (UniProt Q9BZL6)
active: [1] -0.515
inactive: [2] -0.217 | [3] -0.074 | [4] 0 | entinostat 0.331 | vorinostat 0.186 | silmitasertib 0.047 | [5] -0.014

POLD3 (UniProt Q15054)
inactive: [1] 0.035 | [2] -0.143 | [3] -0.107 | [4] -0.108 | entinostat 0.134 | vorinostat -0.008 | citarinostat 0.003 | silmitasertib -0.022 | [5] -0.013 | [6] 0.109 | entospletinib -0.054

PHKA1 (UniProt P46020)
inactive: [1] 0.03 | [2] 0.046 | [3] -0.202 | entinostat -0.005 | vorinostat 0.013 | citarinostat 0.128 | silmitasertib 0.004 | [5] 0.027 | [6] -0.068 | entospletinib 0.063

POTEI (UniProt P0CG38)
inactive: [1] -0.058 | [2] 0.061 | [3] 0.139 | [4] 0.124 | entinostat -0.004 | vorinostat -0.016 | citarinostat -0.009 | silmitasertib -0.03 | [5] -0.053 | [6] -0.004 | entospletinib -0.074

PSMB9 (UniProt P28065)
inactive: [1] -0.122 | [2] -0.102 | [4] 0.029 | entinostat -0.118 | vorinostat 0.086 | citarinostat -0.028 | [5] -0.061 | [6] 0 | entospletinib -0.251

PDE6D (UniProt O43924)
inactive: [1] 0.001 | [2] -0.113 | [3] 0.122 | [4] 0.025 | entinostat 0.125 | vorinostat -0.007 | silmitasertib 0.077 | [5] 0.009

POLR2C (UniProt P19387)
inactive: [1] -0.046 | [2] -0.026 | [3] -0.131 | [4] -0.196 | entinostat -0.031 | citarinostat 0.017 | silmitasertib 0.118 | [5] -0.023 | [6] -0.195 | entospletinib 0.138

PHKA2 (UniProt P46019)
inactive: [1] 0.013 | [2] -0.112 | [3] -0.157 | [4] 0.005 | entinostat 0.13 | vorinostat 0.04 | citarinostat -0.046 | silmitasertib 0.001 | [5] -0.013 | [6] 0.065 | entospletinib -0.043

PNPLA8 (UniProt Q9NP80)
inactive: [1] -0.035 | [2] 0.007 | [3] -0.038 | [4] -0.038 | entinostat -0.031 | vorinostat 0.111 | citarinostat 0.049 | silmitasertib -0.036 | [5] -0.017 | [6] -0.052 | entospletinib -0.015

PAK4 (UniProt O96013)
inactive: [1] 0.048 | [3] 0.015 | [4] -0.038 | entinostat -0.083 | vorinostat 0.01 | citarinostat 0.003 | silmitasertib 0.041 | [5] 0.017 | [6] -0.039 | entospletinib -0.002
active: [2] 0.388

PRKCB isoform 2 (UniProt P05771)
inactive: [1] -0.052 | [2] -0.037 | [3] -0.118 | [4] -0.058 | entinostat 0.045 | vorinostat 0.02 | citarinostat 0.041 | silmitasertib 0.032 | [5] -0.051 | [6] 0.02 | entospletinib -0.012

PRKD3 (UniProt O94806)
inactive: [1] -0.565 | [2] -0.263 | [3] -0.285 | [4] -0.213 | entinostat 0.34 | vorinostat 0.096 | silmitasertib 0.021

PRR14L (UniProt Q5THK1)
inactive: [2] -0.205 | [4] -0.176 | vorinostat -0.009

PPP2R5C isoform 2 (UniProt Q13362)
inactive: [3] -0.183 | citarinostat 0.069 | silmitasertib -0.064 | [6] 0.105 | entospletinib -0.041

PIK3CD (UniProt O00329)
Chain of UniProt O00329 (O00329 whole entry, looked up): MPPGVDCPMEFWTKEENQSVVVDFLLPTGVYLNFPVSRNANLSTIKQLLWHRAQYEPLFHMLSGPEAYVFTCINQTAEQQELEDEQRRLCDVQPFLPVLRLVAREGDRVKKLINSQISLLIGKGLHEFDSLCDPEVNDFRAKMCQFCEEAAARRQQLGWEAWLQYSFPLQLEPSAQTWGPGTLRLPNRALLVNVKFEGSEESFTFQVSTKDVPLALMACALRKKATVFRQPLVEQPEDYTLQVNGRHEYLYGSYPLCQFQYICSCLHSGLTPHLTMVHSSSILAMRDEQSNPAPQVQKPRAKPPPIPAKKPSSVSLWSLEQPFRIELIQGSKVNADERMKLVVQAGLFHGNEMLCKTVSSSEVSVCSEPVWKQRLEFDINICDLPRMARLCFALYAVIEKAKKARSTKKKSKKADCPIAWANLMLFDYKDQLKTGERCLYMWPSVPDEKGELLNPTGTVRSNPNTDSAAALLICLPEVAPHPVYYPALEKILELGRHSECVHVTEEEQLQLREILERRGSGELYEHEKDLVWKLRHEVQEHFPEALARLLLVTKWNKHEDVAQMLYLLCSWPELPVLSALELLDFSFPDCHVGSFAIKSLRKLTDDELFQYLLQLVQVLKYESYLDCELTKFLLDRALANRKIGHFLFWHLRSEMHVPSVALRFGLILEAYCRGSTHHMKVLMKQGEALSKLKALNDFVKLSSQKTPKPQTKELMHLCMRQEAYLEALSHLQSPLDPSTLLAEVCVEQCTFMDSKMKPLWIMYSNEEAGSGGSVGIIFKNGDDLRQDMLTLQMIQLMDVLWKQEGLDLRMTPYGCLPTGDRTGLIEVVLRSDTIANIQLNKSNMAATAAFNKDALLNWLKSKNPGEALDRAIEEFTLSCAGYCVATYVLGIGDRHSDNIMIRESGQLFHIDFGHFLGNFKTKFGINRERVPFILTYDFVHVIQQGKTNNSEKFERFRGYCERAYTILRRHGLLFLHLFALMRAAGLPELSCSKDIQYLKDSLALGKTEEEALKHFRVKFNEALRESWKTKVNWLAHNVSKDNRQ
inactive: [1] 0.086 | [2] 0.014 | [4] -0.047 | entinostat -0.008 | citarinostat -0.285 | [5] -0.092 | [6] 0.143 | entospletinib -0.206

PUM1 (UniProt Q14671)
inactive: [2] 0.058 | vorinostat -0.037

PHLDB1 isoform 2 (UniProt Q86UU1)
inactive: [2] 0.112 | [3] -0.057 | [4] -0.186 | vorinostat 0.229 | citarinostat -0.014 | silmitasertib 0.045 | [5] -0.178 | [6] -0.117 | entospletinib -0.005

PTP4A3 (UniProt O75365)
inactive: [4] -0.105

PSD3 (UniProt Q9NYI0)
Chain of UniProt Q9NYI0 (Q9NYI0 whole entry, looked up): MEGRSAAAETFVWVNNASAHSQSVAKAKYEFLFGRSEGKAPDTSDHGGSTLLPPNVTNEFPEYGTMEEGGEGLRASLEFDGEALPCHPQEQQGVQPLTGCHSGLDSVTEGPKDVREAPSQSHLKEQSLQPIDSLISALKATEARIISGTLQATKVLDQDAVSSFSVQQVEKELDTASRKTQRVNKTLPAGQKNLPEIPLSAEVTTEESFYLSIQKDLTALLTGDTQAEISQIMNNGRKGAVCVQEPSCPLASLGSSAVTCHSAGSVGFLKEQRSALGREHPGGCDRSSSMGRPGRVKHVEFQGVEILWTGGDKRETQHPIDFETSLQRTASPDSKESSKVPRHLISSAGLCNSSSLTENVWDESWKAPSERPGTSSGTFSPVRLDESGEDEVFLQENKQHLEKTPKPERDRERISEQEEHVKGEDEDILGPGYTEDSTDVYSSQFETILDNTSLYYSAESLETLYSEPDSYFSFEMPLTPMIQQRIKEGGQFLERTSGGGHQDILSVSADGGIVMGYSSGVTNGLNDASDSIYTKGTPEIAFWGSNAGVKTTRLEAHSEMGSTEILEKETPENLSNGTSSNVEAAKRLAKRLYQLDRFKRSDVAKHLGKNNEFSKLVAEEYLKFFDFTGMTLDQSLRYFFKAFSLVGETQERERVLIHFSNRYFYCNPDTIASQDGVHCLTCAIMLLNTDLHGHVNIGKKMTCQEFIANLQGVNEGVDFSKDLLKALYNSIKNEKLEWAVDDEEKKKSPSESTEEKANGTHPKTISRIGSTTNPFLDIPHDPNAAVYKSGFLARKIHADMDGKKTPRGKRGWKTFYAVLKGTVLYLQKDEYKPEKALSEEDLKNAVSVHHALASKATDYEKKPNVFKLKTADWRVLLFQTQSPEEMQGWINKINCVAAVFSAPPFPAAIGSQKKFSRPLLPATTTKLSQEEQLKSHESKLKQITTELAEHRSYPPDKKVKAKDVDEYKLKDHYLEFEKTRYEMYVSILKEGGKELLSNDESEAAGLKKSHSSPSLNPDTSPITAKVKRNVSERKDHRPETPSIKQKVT
inactive: [3] -0.14 | [4] -0.113 | citarinostat 0.017 | silmitasertib -0.095 | [6] -0.02 | entospletinib -0.013
active: [2] -0.262

PDE4A (UniProt P27815)
active: [2] -0.67
inactive: [4] 0.047 | [5] -0.017

POLR2E (UniProt P19388)
inactive: [2] 0 | [3] -0.021 | [4] -0.02 | vorinostat -0.115 | citarinostat -0.001 | silmitasertib 0.134 | [5] 0.117 | [6] -0.088 | entospletinib 0.032

PSMA3 (UniProt G3V4X5)
inactive: [4] -0.055

POLB (UniProt P06746)
inactive: [1] -0.103 | entinostat 0.107 | vorinostat -0.106 | citarinostat 0.189 | [5] 0.113 | [6] -0.026 | entospletinib -0.156

PRKD2 (UniProt M0R346)
inactive: [1] -0.279 | entinostat 0.032 | vorinostat 0.021 | [5] -0.15

POGZ (UniProt Q7Z3K3)
active: [6] -0.483
inactive: [1] 0.009 | [2] 0.167 | [4] -0.028 | entinostat -0.031 | vorinostat -0.186 | citarinostat -0.206 | [5] -0.114 | entospletinib 0.101

PIGH (UniProt Q14442)
inactive: [2] -0.021 | [3] -0.087 | [4] -0.021 | vorinostat 0.18 | citarinostat 0.031 | silmitasertib 0.093 | [5] -0.128 | [6] -0.05 | entospletinib -0.034

PSMC3 (UniProt E9PLG2)
inactive: [1] -0.62 | [3] -0.077 | [4] 0.117 | entinostat -0.438 | silmitasertib 0.097 | [5] -0.327

PPP2R5B (UniProt Q15173)
Chain of UniProt Q15173 (Q15173 whole entry, looked up): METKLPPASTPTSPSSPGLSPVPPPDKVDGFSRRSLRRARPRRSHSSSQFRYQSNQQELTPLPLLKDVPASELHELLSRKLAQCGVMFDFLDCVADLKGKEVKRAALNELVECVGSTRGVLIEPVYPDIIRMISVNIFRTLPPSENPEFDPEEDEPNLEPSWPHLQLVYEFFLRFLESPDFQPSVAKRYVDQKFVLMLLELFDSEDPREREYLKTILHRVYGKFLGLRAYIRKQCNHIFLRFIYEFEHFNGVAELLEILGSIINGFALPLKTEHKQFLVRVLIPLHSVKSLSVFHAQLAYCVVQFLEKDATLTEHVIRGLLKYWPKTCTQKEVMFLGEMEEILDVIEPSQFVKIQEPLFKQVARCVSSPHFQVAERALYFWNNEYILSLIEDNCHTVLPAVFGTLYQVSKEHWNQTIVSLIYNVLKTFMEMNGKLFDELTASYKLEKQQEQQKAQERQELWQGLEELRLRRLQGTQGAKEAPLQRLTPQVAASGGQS
inactive: [2] 0.017 | [3] -0.167 | [4] -0.006 | vorinostat 0.112 | citarinostat 0.122 | silmitasertib 0 | [6] 0.127 | entospletinib -0.321

POM121 (UniProt Q96HA1)
Chain of UniProt Q96HA1 (Q96HA1 whole entry, looked up): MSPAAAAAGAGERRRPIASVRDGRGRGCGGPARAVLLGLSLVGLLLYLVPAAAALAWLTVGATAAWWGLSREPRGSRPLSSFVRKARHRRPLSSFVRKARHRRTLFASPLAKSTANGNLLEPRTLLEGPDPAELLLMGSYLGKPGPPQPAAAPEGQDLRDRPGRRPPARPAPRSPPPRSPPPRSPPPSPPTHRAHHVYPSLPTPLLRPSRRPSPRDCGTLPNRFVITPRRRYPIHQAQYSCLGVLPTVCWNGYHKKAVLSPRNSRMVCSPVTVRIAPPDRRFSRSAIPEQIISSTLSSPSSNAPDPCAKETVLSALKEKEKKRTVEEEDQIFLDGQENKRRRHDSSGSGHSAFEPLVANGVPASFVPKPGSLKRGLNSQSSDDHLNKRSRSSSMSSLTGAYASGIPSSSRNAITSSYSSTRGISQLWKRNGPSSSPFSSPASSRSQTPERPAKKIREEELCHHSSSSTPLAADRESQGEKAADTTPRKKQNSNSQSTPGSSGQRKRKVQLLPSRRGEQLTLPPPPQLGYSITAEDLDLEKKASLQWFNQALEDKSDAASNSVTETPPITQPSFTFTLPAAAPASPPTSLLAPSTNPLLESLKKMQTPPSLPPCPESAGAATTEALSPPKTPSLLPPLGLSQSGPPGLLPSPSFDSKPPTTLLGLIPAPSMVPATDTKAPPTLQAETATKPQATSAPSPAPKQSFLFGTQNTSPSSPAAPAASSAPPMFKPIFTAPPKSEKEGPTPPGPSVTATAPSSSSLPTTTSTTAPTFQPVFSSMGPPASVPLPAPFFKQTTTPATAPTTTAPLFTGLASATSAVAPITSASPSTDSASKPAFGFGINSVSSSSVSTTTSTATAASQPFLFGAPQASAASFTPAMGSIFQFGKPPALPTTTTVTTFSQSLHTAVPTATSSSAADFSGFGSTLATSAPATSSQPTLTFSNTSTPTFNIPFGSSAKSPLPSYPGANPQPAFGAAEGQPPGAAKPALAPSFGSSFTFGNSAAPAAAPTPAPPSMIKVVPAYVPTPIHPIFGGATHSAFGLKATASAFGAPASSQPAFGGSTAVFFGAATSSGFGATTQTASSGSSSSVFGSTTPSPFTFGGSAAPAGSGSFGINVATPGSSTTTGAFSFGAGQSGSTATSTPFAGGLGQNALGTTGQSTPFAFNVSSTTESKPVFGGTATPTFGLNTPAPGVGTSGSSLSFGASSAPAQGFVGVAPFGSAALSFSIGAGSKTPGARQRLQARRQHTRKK
inactive: [1] -0.015 | [2] -0.199 | [4] -0.083 | entinostat 0.01 | vorinostat 0.055 | citarinostat 0.045 | [5] 0.05 | [6] -0.045 | entospletinib -0.051

PIAS4 (UniProt Q8N2W9)
Chain of UniProt Q8N2W9 (Q8N2W9 whole entry, looked up): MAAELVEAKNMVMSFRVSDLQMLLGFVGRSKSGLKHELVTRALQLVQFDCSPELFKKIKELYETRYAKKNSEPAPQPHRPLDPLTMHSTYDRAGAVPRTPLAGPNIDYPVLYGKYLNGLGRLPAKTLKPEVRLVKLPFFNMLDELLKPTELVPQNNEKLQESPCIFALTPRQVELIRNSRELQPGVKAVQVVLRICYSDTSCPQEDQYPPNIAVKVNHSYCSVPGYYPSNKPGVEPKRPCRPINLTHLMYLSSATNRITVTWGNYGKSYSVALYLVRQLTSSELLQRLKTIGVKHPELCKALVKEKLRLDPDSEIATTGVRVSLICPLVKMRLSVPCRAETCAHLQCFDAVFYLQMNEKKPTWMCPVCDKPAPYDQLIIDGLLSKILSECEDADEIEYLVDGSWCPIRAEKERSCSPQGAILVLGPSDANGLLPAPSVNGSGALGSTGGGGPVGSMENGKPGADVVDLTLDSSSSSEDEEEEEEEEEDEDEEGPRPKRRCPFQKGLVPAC
inactive: [3] 0.094 | vorinostat -0.014 | silmitasertib -0.271 | [5] -0.404

PCID2 (UniProt Q5JVF3)
Chain of UniProt Q5JVF3 (Q5JVF3 whole entry, looked up): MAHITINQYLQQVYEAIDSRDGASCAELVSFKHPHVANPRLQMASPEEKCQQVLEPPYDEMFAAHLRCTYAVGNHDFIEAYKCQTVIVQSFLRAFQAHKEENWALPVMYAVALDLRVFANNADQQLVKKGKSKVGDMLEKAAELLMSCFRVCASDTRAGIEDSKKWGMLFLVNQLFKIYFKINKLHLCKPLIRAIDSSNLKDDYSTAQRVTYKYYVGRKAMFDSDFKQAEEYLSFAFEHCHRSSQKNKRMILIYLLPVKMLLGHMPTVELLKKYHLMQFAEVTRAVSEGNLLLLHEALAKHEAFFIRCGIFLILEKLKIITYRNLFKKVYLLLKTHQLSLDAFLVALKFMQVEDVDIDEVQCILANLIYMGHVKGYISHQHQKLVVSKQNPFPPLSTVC
inactive: [1] -0.019 | [3] -0.103 | [4] 0.06 | entinostat 0.12 | vorinostat 0.199 | citarinostat -0.004 | silmitasertib 0.038 | [5] -0.15 | [6] 0.062 | entospletinib 0.014

PPP1R12C (UniProt Q9BZL4)
inactive: [1] -0.151 | [3] -0.031 | [4] -0.022 | entinostat 0.072 | vorinostat 0.487 | citarinostat -0.008 | silmitasertib 0.122 | [5] -0.073 | [6] -0.278 | entospletinib 0.038

PCBP2 (UniProt F8VZX2)
inactive: [3] 0.158 | silmitasertib 0.193

PDE4DIP (UniProt E9PS60)
inactive: [4] -0.172 | citarinostat 0.06 | [6] -0.051 | entospletinib -0.01
